Bioassay records as filed in PubChem BioAssay.
Shown is part of a subset that was picked to be rich in hits.
TTR transcr act: activators of transthyretin transcription. SH-SY5Y TTR promoter Gaussia luciferase, luminescence; 100% = recombinant luciferase protein wells. activation, % at 16.7 µM. hit rate 1.3% among 92,000;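 active = activation above the mean of all tested compounds plus 3 SD, cut at about 9.5% in these data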;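 also: cells exposed to compounds for one day before reading; 0% = median of all test compound wells on the plate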
TTR inh HuH7: counter-screen for TTR activators: TTR transcription inhibitors in HuH7 cells | shares compounds with TTR transcr act | HuH7 TTR promoter-Gaussia luciferase reporter, luminescence | inhibition, % at 16.7 µM | hit rate 4% among 1,100 | AID 1117279;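 active = average inhibition above the solvent-only control wells' mean plus 3 SD, cut at about 15% in these data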;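 also: 0% = cells with DMSO only and 100% = cells with inhibitor control FD; inhibitors lower well luminescence so higher value means more inhibition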
TTR up confirm: confirmation of human transthyretin transcription activators. shares compounds with TTR transcr act. SHSY5Y TTR promoter Gaussia luciferase, luminescence; 100% = purified Lucia enzyme wells, no cells. activation, % at 16.7 µM. 1,100 tested, under 10 active;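 active = mean activation above a set limit taken from the earlier primary screen, cut at about 11% in these data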;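 also: 0% = DMSO-treated cells and 100% = recombinant Lucia luciferase without cells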
An asterisk follows results filed as active.

SMILES	TTR transcr act	others
Cc1cc([N+](=O)[O-])nn1CCCC(=O)NCc1ccccc1	-0.8
COC(=O)C(CN)CN1C(=O)c2ccccc2C1=O (stereo not given)	0.0
c1ccc(OC2CCN(c3ncnc4sccc34)CC2)cc1	-2.4
O=C1COc2ccccc2C(c2nnnn2Cc2ccccc2)N1Cc1cccs1 (stereo not given)	0.9
Cc1cccc(C)c1NC(=O)C(c1ccncc1)n1c(=O)c(-c2ccco2)nc2ccccc21 (stereo not given)	-0.9
Cc1sc2ncnc(Nc3ccccc3)c2c1C	15.1*	TTR inh HuH7=-8.1;TTR up confirm=0.5
CCC1(C)C2(C#N)C(N)=NC(OC)(OC)C12C#N (stereo not given)	15.5*	TTR inh HuH7=-4.5;TTR up confirm=-0.8
O=C(CSc1nnc(-c2cccs2)o1)NCc1ccco1	13.1*	TTR inh HuH7=-11.0;TTR up confirm=1.4
COc1ccc([C@@]23CCN=C2c2[nH]c4ccccc4c2CCN3)c(N)c1	-1.0
O=C(OCc1ccc(CSc2nnc(-c3cccc4ccccc34)o2)cc1)c1ccc(F)cc1	-0.6
C=CC[C@@H](CC(=O)N[C@H](CO)Cc1ccccc1)C(=O)N[C@@H](C)COC(=O)[C@@H](CC=C)Cc1ccc(F)cc1	-4.9
CCOC(=O)[C@]12CCCC3=C1N(CCC3)C(=O)[C@@H](CC(=O)NCc1ccccc1)C2	-0.6
CCOC(=O)c1c(C)n(C)c2ccc(OCCN(C)C)cc12	4.3
CCn1c(CN2CCOCC2)nnc1SCC(=O)Nc1cccc(C)c1	21.1*	TTR inh HuH7=-16.5;TTR up confirm=-1.1
C[C@@H]1CN([C@@H](C)CO)C(=O)c2cccc(NC(=O)Nc3cccc4ccccc34)c2O[C@H]1CN(C)S(=O)(=O)c1ccc2c(c1)OCCO2	-1.8
Cc1ccccc1CN1CCCCC(NC(=O)c2ccc(N(C)C)cc2)C1=O (stereo not given)	13.0*	TTR inh HuH7=11.2;TTR up confirm=-1.5
CCOc1cc2[nH]c(=S)n(CCC(=O)NCc3ccc(OC)cc3)c(=O)c2cc1OCC	25.7*	TTR inh HuH7=7.2;TTR up confirm=-0.8
O=C(NNC(=S)NC1CC2C=CC1C2)c1ccncc1 (stereo not given)	0.9
O=C(CCc1ccc(O)cc1)c1c(O)cc(O)cc1O	-3.3
O=C(NCCOc1ccccc1)c1cccc(S(=O)(=O)N2CCN(Cc3ccccc3)CC2)c1	-1.1
COc1ccc(C2C(C#N)=C(N)OC3=C2C(=O)CC(C)(C)C3)cc1 (stereo not given)	2.0
CCOC(=O)c1c(C)[nH]c(C)c1C(=O)COC(=O)c1ccc(O)cc1	-1.4
Cc1c(Br)c(C(F)(F)F)nn1CC(=O)NCc1ccco1	0.0
NC(=O)c1c(N)[nH]c(C(=O)c2ccccc2)c1-c1ccccc1C(F)(F)F	-0.2
Cc1cc(C(=O)NCCCN2CCOCC2)n(-c2ccccc2)n1	17.5*	TTR inh HuH7=-3.2;TTR up confirm=0.0
SMILES	TTR transcr act	others
C[C@H]1[C@@H](OC(=O)Nc2ccc(C(F)(F)F)cc2)CC[C@@]23CCCN2C(=O)CCC[C@@H]13	0.4
CCOC(=O)[C@@]12CCC3=C1N(CCC3)C(=O)[C@H](CC(=O)N1CCCCC1)C2	0.3
COC(=O)C[C@@H]1CC[C@H]2[C@@H](COc3ccc(NC(=O)Nc4ccccc4Cl)cc3C(=O)N2C)O1	0.2
COC(=O)[C@]12C[C@H](CC(=O)NCC34CC5CC(CC(C5)C3)C4)C(=O)N(Cc3cccc4ccccc34)C1=C[C@H](C1CCCC1)O[C@@H]2C	2.0
Cc1cccc(NS(=O)(=O)c2cc(C(=O)N3CCCC3)ccc2Cl)c1	10.2*	TTR inh HuH7=-10.0;TTR up confirm=0.2
CC(C)(C)c1ccc(/C=C(\C#N)C(=O)Nc2ccccn2)cc1	-1.6
Cc1ccccc1Nc1nc2ccccc2n1C(C)C	-0.1
Cc1cc(C)cc(NC(=O)OC2CC3CC2[C@H]2CCCCN2[C@H]3C)c1 (stereo not given in full)	2.2
Cc1ccc(C(=O)N2O[C@]34C=C[C@]25C[C@@H](O)CC[C@]5(C)C3CC[C@]2(C)[C@@H]([C@H](C)/C=C/[C@H](C)C(C)C)CC[C@H]24)cc1 (stereo not given in full)	-0.8
O=C(NC1CCCCN(Cc2ccc(Cl)cc2)C1=O)c1ccccc1 (stereo not given)	-0.9
CCCC1CCC2(CC1)CCC2OC(=S)NCCc1ccc(Cl)cc1 (stereo not given)	-1.7
COc1ccc(NC(=O)CSCc2ccc(C#N)cc2)c(OC)c1	1.9
O=C(COC(=O)/C=C/c1ccc(F)cc1)NC1CCCC1	2.4
CCN(CC)C(=O)C1=C(C)N(CCC2=CCCCC2)C(=O)C(CC(=O)NCCCCc2ccccc2)C1 (stereo not given)	-1.9
CSC1=NCCN1C(=O)Cc1ccc(F)cc1	10.1*	TTR inh HuH7=-1.9;TTR up confirm=-0.8
COc1ccc(CNC(=O)C(OC(=O)c2ccco2)c2ccccc2F)cc1 (stereo not given)	-1.9
CCOc1ccc(NC(=O)C(NC(=O)C2CCC(C)CC2)C(C)C)cc1 (stereo not given)	0.7
COC(=O)[C@]12C[C@H](CC(=O)NCc3ccc(OC)c(OC)c3)C(=O)N(CCc3ccc(OC)c(OC)c3)C1=C[C@H](COCc1ccccc1)O[C@@H]2C	0.4
O=C(Cn1cnc2ccccc2c1=O)NCCC(=O)N1CCN(Cc2ccccc2)CC1	-1.5
Cc1cccc(NC(=O)CCCCCN2C(=O)[C@@H]3Cc4ccccc4CN3C2=O)c1	13.9*	TTR inh HuH7=-13.9;TTR up confirm=0.2
CCCC[C@@H]1C(=O)N2N=Cc3cc4ccccc4cc3[C@H]2N2N=Cc3cc4ccccc4cc3[C@@H]12	-4.7
CCOC(=O)CCCNC(=O)OC1CC2CC1[C@H]1CCCCN1[C@H]2C (stereo not given in full)	-0.3
COc1ccc(C(C)n2c(C)c3c(C)nnc(C)c3c2C)cc1 (stereo not given)	9.8*	TTR inh HuH7=-9.3;TTR up confirm=1.1
COc1ccc2[nH]c3c(Cl)ncnc3c2c1	16.5*	TTR inh HuH7=19.4*;TTR up confirm=-0.9
O=C1CCC[C@H]2C[C@H](NCc3ccc(F)cc3)CC[C@]23CCCN13	4.1
SMILES	TTR transcr act	others
CCOC(=O)[C@H]1[C@H]2COc3ccc(Br)cc3[C@@H]2N2C(=O)c3cc(OC)c(OC)cc3NC(=O)[C@@]12C	-1.5
CCOC(=O)[C@]12CCCC=C1N(Cc1ccc(OC)cc1)C(=O)[C@@H]2CC(=O)N1CCCCC1	0.3
Cc1ccccc1Cn1cc(COC(=O)NCCc2c[nH]c3ccccc23)nn1	1.3
COc1ccc(CCNC(=O)c2ccc(-c3ccc([N+](=O)[O-])cc3Cl)o2)cc1OC	-2.5
S=C(Nc1cc(Cl)cc(Cl)c1)NC(c1ccccc1)c1ccccc1	-1.7
Cc1ccc(CC(=O)NCc2ccc3c(c2)OCO3)cc1	-1.0
COCCCNC(=O)C[C@H]1C[C@@]2(C(=O)OC)C(=C[C@H](C3CCCC3)O[C@@H]2C)N(Cc2ccco2)C1=O	-0.3
CCCCNC(=O)C[C@H]1C[C@@]2(C(=O)OC)C(=C[C@H](COCc3ccccc3)O[C@@H]2C)N(Cc2ccccc2)C1=O	-0.2
OC1(Cc2ccccc2)CCN(c2ncnc3sccc23)CC1	-3.8
COC(=O)[C@]12C[C@H](CC(=O)NCc3cccc(C(F)(F)F)c3)C(=O)N(CCc3ccc(OC)c(OC)c3)C1=C[C@H](COCc1ccccc1)O[C@@H]2C	-1.9
O=C(COc1ccc(-n2cnnn2)cc1)Nc1ccc(F)c(F)c1F	-0.6
CCOC(=O)N1CCN(C(=O)C[C@H]2C(=O)N(Cc3ccc(OC)cc3)C3=CCCCC[C@@]32C(=O)OC)CC1	-0.5
Cc1cnc(NC(=O)CCCc2nc3ccccc3s2)s1	12.6*	TTR inh HuH7=15.9*;TTR up confirm=0.7
